Laboratory results as given in PubChem BioAssay AID1209 (Sanford-Burnham Center for Chemical Genomics, 2008).
In all, about 190,000 compounds went through this assay and about 810 (0.43%) were called active. For the sample, actives were picked, then their nearest neighbours and some compounds at random. A number with no mark means an inactive call. Cut-off read from the data, not from the text of the source: active = inhibition above about 50%; inactive = the rest.

target: Mannose-6-phosphate isomerase (Homo sapiens) (UniProt P34949); experiment: inhibitors of human PMI, primary screen, biochemical, fluorescence intensity, coupled assay (AID 1209); settings: purified PMI enzyme, at 20 µM, stronger effect = higher value;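 note: plate controls were DMSO vehicle for no effect and wells lacking substrate for full effect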
Sequence (P34949 whole entry, looked up): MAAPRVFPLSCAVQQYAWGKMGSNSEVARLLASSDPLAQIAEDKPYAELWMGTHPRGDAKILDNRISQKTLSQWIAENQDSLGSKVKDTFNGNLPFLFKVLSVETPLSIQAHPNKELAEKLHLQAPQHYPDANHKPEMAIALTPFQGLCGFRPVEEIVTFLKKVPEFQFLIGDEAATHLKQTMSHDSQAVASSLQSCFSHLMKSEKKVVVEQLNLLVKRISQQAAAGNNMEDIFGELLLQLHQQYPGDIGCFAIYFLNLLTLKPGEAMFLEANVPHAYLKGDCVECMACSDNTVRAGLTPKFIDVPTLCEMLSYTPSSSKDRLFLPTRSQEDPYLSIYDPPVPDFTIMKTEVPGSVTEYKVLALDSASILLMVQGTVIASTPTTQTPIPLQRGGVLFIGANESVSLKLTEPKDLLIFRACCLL

SMILES	inhibition
COc1ccc(S(=O)(=O)N2CCCC(C(=O)NCc3ccccn3)C2)cc1 (stereo not given)	14%
COc1ccc(/C=N/Nc2cc(N3CCCC3)nc(N3CCCC3)n2)cc1	32%
C=CCN(CC=C)C(=O)Nc1ccc2nc(C)sc2c1	8.1%
COc1ccc(N2CCC(CNS(=O)(=O)c3cccc(C(F)(F)F)c3)C2)cc1 (stereo not given)	65.5% (active)
CC(C)(C)NC(=O)NC(=O)COC(=O)Cc1coc2ccc3ccccc3c12	25.3%
CCN(CC)c1ccc(NC(=O)c2ccccc2Br)cc1S(=O)(=O)Nc1ccccc1OC	63.9% (active)
O=c1c2ccccc2sn1-c1ccc(S(=O)(=O)N2CCCC2)cc1	42.4%
COc1ccc(Nc2nc(C)cc(=O)[nH]2)cc1	5.6%
Clc1ccccc1-c1nnc2sc(C3COc4ccccc4O3)nn12 (stereo not given)	50% (active)
CCC1S/C(=N/C(=O)NC2CCCCC2)NC1=O (stereo not given)	-8.6%
CCOC(=O)c1c(NC(=O)CSc2nnc(Cc3ccccc3)o2)sc(C(C)=O)c1C	9.9%
O=C(O)c1cccc(N2C(=O)/C(=C/c3ccc(SCc4ccc(Cl)cc4)o3)SC2=S)c1	73.3% (active)
Clc1ccc(CSc2ncn[nH]2)cc1	7.1%
CCCNCC(O)Cn1c2ccccc2n2c(=O)cc(C)c(C#N)c12 (stereo not given)	-6%
COc1ccccc1NS(=O)(=O)c1cccc(C(=O)NN=C2CCCCCC2)c1	-1.7%
COc1ccc(C(=O)OCC[N+]2(C)CCOCC2)cc1	-0.9%
Cn1c(Cc2ccccc2)nnc1SCC(=O)Nc1cccc(S(=O)(=O)NC2=NCCCCC2)c1	5%
COc1ccc(NC(C)=O)cc1NC(C)C(=O)Nc1ccc(F)c(F)c1F (stereo not given)	13.6%
Nc1nonc1-c1noc(N2CCCCC2)n1	6%
COc1ccc(NC(=O)c2cccc(S(=O)(=O)Nc3ccc(Br)cc3)c2)cn1	12.5%
COc1ccc(NS(=O)(=O)c2ccc(N3CCOCC3)c(NC(=O)c3ccc(OC)cc3)c2)cc1	9.7%
CN(C)c1ccc(NC(=O)Cn2ncn3c(cc4ccccc43)c2=O)cc1	22.7%
Cn1c(SCC(=O)N=Nc2c(O)[nH]c3ccccc23)nc2ccccc21	3.1%
NNC(=O)c1cc(O)c(O)c(O)c1	51.2% (active)

SMILES	inhibition
CCNc1nc(NCC)nc(N/N=C/c2ccc(N(C)C)cc2)n1	-12.9%
Nc1cc2nn(-c3ccccc3)nc2cc1Cl	69.4% (active)
COc1ccc(S(=O)(=O)Nc2ccc(O)c(Sc3ncn[nH]3)c2)cc1	10.6%
Cc1ccccc1NC(=S)Nc1cccc2cnccc12	60.5% (active)
NC(=S)N/N=C/c1ccccc1[N+](=O)[O-]	24.6%
c1ccc2c(c1)[nH]c1c(N3CCOCC3)ncnc12	7.2%
COc1cc2c(C#N)c(N3CCN(c4ccccc4OC)CC3)nc(N)c2c(N)n1	47.2%
CCOc1ccc(OCC)c(NC(=O)CN2CCN(c3cccc(C)c3)CC2)c1	16.7%
O=C(COC(=O)c1cc(Cl)cc(Cl)c1)NCCN1C(=O)CSC1=O	55.7% (active)
O=[N+]([O-])c1c(NCCCO)cc(Sc2ccc(Cl)cc2)c2nonc12	50.2% (active)
O=C(COC(=O)C(Cc1ccccc1)NC(=O)c1ccccc1)c1ccccc1 (stereo not given)	6.8%
Cc1ccc(/C=C/C(=O)CCC(=O)O)cc1	-0.7%
CCn1c(=Nc2ccc(N3CCOCC3)cc2)ccc2ccccc21	6%
COc1ccccc1NC(=O)N(Cc1cccs1)Cc1cc2cc3c(cc2[nH]c1=O)OCO3	9.9%
Cc1ccc(N2C(=O)C3Sc4[nH]c(=O)sc4C(c4ccccc4)C3C2=O)cc1 (stereo not given)	11.4%
Nc1ccc2c(c1)OC1(CCCCC1)O2	55.6% (active)
CCN1C(=O)C(CC(=O)Nc2ccc(OC)cc2)N(CCc2ccc(OC)cc2)C1=S (stereo not given)	-4.1%
CCOC(=O)C1=C(C)NC(SC(C)=O)=NC1c1ccc(OC(C)=O)c(OC)c1 (stereo not given)	17.5%
Cc1cccc(N=Cc2cc3c(cc2[N+](=O)[O-])OCO3)c1	49.7%
Cc1nccn1CC(=O)N/N=C/c1ccc(O)c(O)c1	64.4% (active)
Cc1ccc2nc(C)c(C(=O)N/N=C/c3ccc(C(=O)O)cc3)cc2c1	13.8%
O=[N+]([O-])c1cc(S(=O)(=O)N2CCCC2)ccc1NCCc1ccccc1	4.4%
Cc1sc(NC(=O)Nc2ccccc2)c(C(N)=O)c1C	53.1% (active)
Cc1ccc(C(=O)CSc2n[nH]c(C)n2)cc1	48.5%

SMILES	inhibition
COc1ccc2nc(N=Nc3ccc(N(C)C)cc3)sc2c1	-5.8%
CC(C)C(=O)Nc1ccccc1C(=O)OCC(=O)c1ccc2c(c1)OCCO2	12.7%
CCOC(=O)c1sc(=S)n(-c2ccc(C)cc2)c1N	30.1%
Cn1c(=O)cc(-c2ccccc2)c2ccccc21	1.5%
CC(C)(CO)NC(=O)CC1C(=O)NCCN1CC(c1ccccc1)c1ccccc1 (stereo not given)	-1.4%
Cc1ccc(NC(=O)c2ccc(Br)o2)cc1S(=O)(=O)N(C)C	-19%
Cc1ccc(Cn2c(C(=O)O)cc3sccc32)cc1	-7.2%
COC(=O)c1ccc[n+](CC(=O)c2ccc(Br)cc2)c1	-34.8%
CCOC(=O)c1c(-c2ccc(C)s2)csc1N	62.1% (active)
CCN(CC)c1ccc2ccc(=O)oc2c1	2.1%
CCN1CCCC1CNC(=O)CSc1cc(=O)n(C)c2cc(Cl)ccc12 (stereo not given)	-0.3%
COC(=O)c1ccc(Sc2ccc(F)cc2)c(N)c1	11.4%
COc1ccc(C(=O)NC(=S)NCC2CCCO2)cc1 (stereo not given)	2.8%
S=c1[nH]c2cc(Cl)ccc2s1	-15.2%
CC(=O)c1ccc(Nc2cc(C)nc3ccccc23)cc1	95.7% (active)
O=C(NCCO)C1CCN(S(=O)(=O)c2ccc(F)cc2)CC1	10.2%
Clc1ccc(CN2CCN(/N=C/c3cccnc3)CC2)cc1	85.6% (active)
Cc1ccccc1N=Cc1cc2c(cc1[N+](=O)[O-])OCO2	22.6%
CCOC(=O)CC1C(=O)NCCN1C(=O)c1ccc(F)cc1F (stereo not given)	-8.1%
CCC[n+]1c(C)sc2c(OC)ccc(OC)c21	3.5%
COc1ccc(C2=C(N)c3ccccc3C2=O)cc1	3.9%
COc1ccc(C(=O)NCC(=O)OCC(=O)N2CC(C)CC(C)C2)cc1 (stereo not given)	8.6%
O=[N+]([O-])c1ccc(O)c2ncccc12	-7.5%
O=C(CSc1nc2c(sc3ccccc32)c(=O)n1CCCN1CCCC1)NCC1CCCO1 (stereo not given)	-1%

SMILES	inhibition
COCc1cc(CN2CCCC2)c(O)c2ncccc12	41%
O=C1c2ccccc2C(=O)N1CCCCN(C(=O)c1cc2ccccc2oc1=O)c1ccc(F)cc1F	11.5%
Fc1ccc2nc(N3CCCC3)sc2c1	8.5%
CCOC(=O)c1sc(NC(=O)c2ccc(Br)o2)cc1C	11.7%
Cc1nc2ccc(Nc3nc4cc(S(=O)(=O)N5CCOCC5)ccc4o3)cc2s1	64.5% (active)
Cn1c(=O)c(=O)n(C)c2cc(S(=O)(=O)N3CCC(Cc4ccccc4)CC3)ccc21	0.3%
CCOC(=O)c1c(C)n(C)c2cc(OCCN(CC)CC)ccc12	10.9%
O=C(CNC(=O)c1cccs1)NCC(=O)OCc1cccc(Cl)c1	4.5%
COC(=O)CCCNc1ncccc1[N+](=O)[O-]	-0.5%
CC(C)CCn1c(=O)c(C(=O)N/N=C/c2cccc(F)c2)c(O)c2ccccc21	-3.7%
Cc1ccc(SCc2cn3cccnc3n2)cc1	12.5%
Cn1cc(CNCc2cnc3ccccn23)c(-c2ccc(Oc3ccccc3)cc2)n1	4.9%
CCN(CC)C(=O)c1ccc(/C=C/c2c[nH]c3ccccc23)[n+](C)c1	8.9%
COc1cc(/C=N/N=C(/C(=O)c2ccccc2)c2ccccc2)cc(OC)c1O	22%
CCCN1CCCc2cc(CN)ccc21	50.7% (active)
CS(=O)(=O)N(CC(=O)NC1CC1)c1cccc(F)c1	6.9%
C=CCn1c(SCC(=O)NC2CCS(=O)(=O)C2)nc2sc(CC)cc2c1=O (stereo not given)	-1.4%
O=C1C[C@@H](c2ccc(O)cc2)Oc2cc(O)cc(O)c21	10.6%
CCN(CC)S(=O)(=O)c1ccc(N2CCCC2)c(NS(=O)(=O)c2ccc(OC)cc2)c1	-1.6%
CN(C)CCCN(C(=O)c1cc2ccccc2oc1=O)c1nc2c(F)cccc2s1	7.5%
Cc1sc(NC(=O)c2ccccc2)c(C(=O)NC(C)C)c1C	2.2%
Cc1ccc(C)c(C(=O)NC2CC(C)(C)NC(C)(C)C2)c1	2.7%
COCCN=c1scc(-c2ccccc2)n1/N=C/c1c[nH]c2ccccc12	25.3%
